Screens: PubChem BioAssay, National Center for Advancing Translational Sciences (NCATS)
SW480 rerep – DNA re-replication induction in SW480 cells. SW480 DNA re-replication, Hoechst DNA content imaging, 48 h. Potency, µM (top dose mostly 46.1 µM), for inactives: top-dose re-replication activation, actives largely listed as activators. hit rate 1.8% among 340,000. AID 624297; also: % of control where 0% means no effect; nearly all actives have a fitted effect of over 55% in size
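Image-based read-out: total Hoechst fluorescence of nuclei (405 nm excitation, 500-530 nm emission), with hits raising the fraction of high-intensity nuclei. SW480 colon cells incubated 48 hr with compounds at 37 C.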
PINK1 modulator – changes PINK1 expression. Potency, µM (series often up to 76.6 µM), without a hit: at the highest dose activation (PINK1 increase), most hits filed as activators. hit rate 0.2% among 410,000. PINK1 immunofluorescence, high-content cytometry, 24 h; active = well fitted activation curve with a large enough effect; inconclusive = small, poorly fitted or top-dose-only effect; cell line not stated here; also: % of control where 0% means no effect; nearly all actives have a fitted effect of over 65% in size
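Decision-based qHTS: stable cells, 24 h exposure to five compound concentrations, CCCP as control. Fixed cells stained for PINK1 plus nuclear, mitochondrial and cell markers, cytometer read.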
MCF10A rereplic – DNA re-replication induction in MCF 10a cells; MCF 10A DNA re-replication, Hoechst nuclear intensity, 48 h; AID 624296; hit rate 2.9% among 350,000; Potency, µM (top dose mostly 46.1 µM), for inactives: top-dose activity, positive = re-replication, most hits filed as activators; also: % of control where 0% means no effect; nearly all actives have a fitted effect of over 50% in size
KB-3-1 cytotox – KB-3-1 parental cell cytotoxicity | KB-3-1 viability, CellTiter-Glo ATP luminescence, 72 h | Potency, µM (titrated, usually from 46.1 µM), usual class: cytotoxic | hit rate 1.4% among 400,000; also: % is scaled to controls: 0 for no effect and ±100 for the full control effect; nearly all actives have a fitted effect of over 60% in size
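KB-3-1 parental drug-naive adenocarcinoma cells in DMEM/10% FBS, incubated 72 h at 37 C with pin-transferred compounds across a concentration series. Viability by CellTiter-Glo luminescence; concentration-response curves fitted after normalization.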
KB-V1 cytotox – KB-V1 MDR subline cytotoxicity; KB-V1 MDR cells viability, CellTiter-Glo, 72 h; Potency, µM (doses to about 46.1 µM), most hits filed as cytotoxic; hit rate 3.4% among 400,000; AID 1347076; also: % is scaled to controls: 0 for no effect and ±100 for the full control effect; nearly all actives have a fitted effect of over 60% in size
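Cytotoxicity toward P-gp-expressing KB-V1 cells was determined as loss of CellTiter-Glo luminescence after 72 h at 37 degrees C. Compounds were tested in quantitative HTS format across a concentration range, with curves fitted to normalized data.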
Numbers without * were called inactive; i = inactive; ? = inconclusive; nt = no result shown; [ ] = remark or other dose. Sampled rows, rich in hits. Any-hit rate of the full collection: about 6.7%. Unless noted, calls follow the shape of the dose curve; as a rule, active = well fitted curve in the direction sought with a large enough effect; inconclusive = small, poorly fitted or top-dose-only effect, or another doubt; inactive = no such curve, though single readings can be large; an effect the other way counts as inactive or inconclusive. Potency is read from the fitted curve at half-maximal effect.

SMILES	SW480 rerep	PINK1 modulator	MCF10A rereplic	KB-3-1 cytotox	KB-V1 cytotox
CCOC(=O)C1=C(C)NC(C)=C(C(=O)OCC)C1c1ccccc1C=CC(=O)OC(C)(C)C	30µM*	nt	?	nt	nt
Cc1ccccc1-n1ncc2c(SCC(=O)NCc3cccs3)ncnc21	21µM*	3%	13µM*	5.2µM*	7.3µM*
CCOc1ccc(NC(=O)N2CCC(c3ccc(C)cc3)C2)cc1 (centres undefined)	-8%	5%	9%	i	21µM*
O=[N+]([O-])c1cc(/C=N/n2cnnc2)ccc1N1CCCC1	-169%	-1%	0%	i	2.6µM*
CCOc1ccc(NC(=O)c2nc(S(=O)(=O)Cc3ccc(C)cc3)ncc2Cl)cc1	nt	6%	nt	?	i
CC(Oc1cccc(Cl)c1)C(=O)Nc1ccc(N2CCOCC2)cc1N1CCOCC1 (centres undefined)	-95%[9.22 µM]	6%	?	i	16µM*
Fc1ccc(-c2cn(-c3ccccc3)c3[n+]2CCS3)cc1	-5%	1%	4%	?	i
CCOc1ccc2cc(/C=C/C(=O)c3ccco3)c(Cl)nc2c1	16µM*	1%	5.8µM*	?	?
O=C(NC1CC1)c1cccc(NC(=O)c2cnn(-c3ccccc3)n2)c1	-7%	2%	3%	i	15µM*
COc1ccc(-c2cc(C(F)(F)F)nc(N3CCCCCC3)n2)cc1	2%	?	23µM*	i	i
CNc1ccc(Br)cc(C(=O)/C=C/c2ccc(OC)cc2)c1=O	-6%	14%	?	?	?
CCOc1ccc2nc(NC(=O)c3cccc(-c4cc5ccccc5oc4=O)c3)sc2c1	16µM*	-1%	?	i	?
O=C(Nc1ncc2c(n1)-c1ccccc1OC2)c1cccc([N+](=O)[O-])c1	-4%	1%	0%	i	i
CC1(C(=O)NS(=O)(=O)c2ccc(Cl)cc2)CCN1C(=O)Cc1cccs1 (centres undefined)	nt	1%	nt	i	i
COCCNC(=O)c1c(N)n(/N=C/c2cccs2)c2nc3ccccc3nc12	5.8µM*	1%	?	i	i
O=C(/C=C/c1ccco1)Nc1ccc2nn(-c3ccccc3)nc2c1	3%	?	7.3µM*	i	i
COc1ccc(-c2nc(N=Nc3ccc(O)cc3)n[nH]2)cc1	-4%	1%	-4%	i	i
O=C(NCc1cccc(Cl)c1)c1cccc(OC2CCN(C(=O)C3CC3)CC2)c1	-6%	2%	?	23µM*	?
COc1ccc(/C=N/NC(=O)c2cc(-c3ccccc3OC)nc3ccccc23)cc1COC(C)=O	1%[9.22 µM]	-1%	-4%	i	i
O=C(C1=C[C@H](c2ccc(C(F)(F)F)cc2)C[C@H](OCc2ccc(CO)cc2)O1)N1CCCCCCC1	0%[9.22 µM]	3%	?	i	?
CCn1c(SCC(=O)Nc2ccc3c(c2)OCO3)nnc1-c1cnccn1	-11%	-3%	-1%	i	21µM*
CCC(C)n1c(=N)c(S(=O)(=O)c2ccccc2)cc2c(=O)n3ccccc3nc21 (centres undefined)	nt	1%	nt	i	?
CC(=O)c1ccc2c(c1)N(CCCN1CCN(CCO)CC1)c1ccccc1S2	?	nt	20%	nt	nt
Cc1cc(Cl)ccc1OCC(=O)NCc1ccncc1	-3%	2%[38.3 µM]	-8%	i	?
CC(C)C(=O)N1CCCC1(C)C(=O)NCc1ccc(Cl)cc1 (centres undefined)	nt	-1%	nt	i	i
CC12CC(c3ccccc3O1)N(C(=O)c1ccco1)C(=S)N2c1ccccc1 (centres undefined)	18%	-1%	23µM*	i	i
COc1ccc(Cl)cc1NS(=O)(=O)c1ccc(S(=O)(=O)N2CCCC2)cc1	8%	1%[38.3 µM]	-10%	i	i
CC1(C(=O)NS(=O)(=O)c2ccc(F)cc2F)CCN1C(=O)C1(c2ccc(Cl)cc2)CC1 (centres undefined)	nt	0%	nt	i	i
COc1ccc2c(c1)C(=O)N1[C@H]3c4cc(OC)ccc4OC[C@@H]3[C@H](c3ccccc3)[C@]1(C)C(=O)N2	?	4%	?	i	i
Cc1c(C(=O)N(C)CC2CCCN(C)C2)cnn1-c1nccc(-c2ccco2)n1 (centres undefined)	nt	0%	nt	nt	nt
